# Results taken from the supplement of paper PMC8728848.
# This excerpt belongs to a sample that is enriched for the strongest signals.
# B1: AFCNVH (Aspergillus fumigatus) (protein)
# chain: MSLRGFHTTCDTIVLKDKHILSSRCKRPDGTYSFSEIDLNDCLGNNNGKFVWGGESFVDSASQVNLALEGGEGRPMLHAQLNDWHGSVQSASVNLGECIQNEAGGLEYMHC
# Tests used:
# Test in all cases: glycan array binding signal (z-score within array); higher = stronger binding
# Conditions in all cases: glycan notation: IUPAC condensed, linker removed
# [1] = molecular target: Fuc(a1-2)Gal(b1-4)Fuc(a1-3)]GlcNAc(b1-2)Man(a1-3)[Fuc(a1-2)Gal(b1-4)[Fuc(a1-3)]GlcNAc(b1-2)Man(a1-6)]Man(b1-4)GlcNAc(b1-4)GlcNAc
# Outline: (§1)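 Glycan array data were curated from 3228 arrays in the Consortium for Functional Glycomics database and kept only where the protein sequence was available. Glycan names were converted to IUPAC-condensed notation, and columns mapping to the same glycan were averaged. The binding signal is a within-array Z-score, averaged across arrays of the same protein sequence at different concentrations or buffers and across linkers. Negative Z-scores can be read as non-binding.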
# [2] = molecular target: Fuc(a1-2)Gal(b1-4)GlcNAc(b1-2)Man(a1-3)[Fuc(a1-2)Gal(b1-4)GlcNAc(b1-2)Man(a1-6)]Man(b1-4)GlcNAc(b1-4)[Fuc(a1-6)]GlcNAc
# Outline: as §1
# [3] = molecular target: Fuc(a1-2)Gal(b1-4)GlcNAc(b1-2)[Fuc(a1-2)Gal(b1-4)GlcNAc(b1-4)]Man(a1-3)[Fuc(a1-2)Gal(b1-4)GlcNAc(b1-2)Man(a1-6)]Man(b1-4)GlcNAc(b1-4)GlcNAc
# Outline: as §1
# [4] = molecular target: Fuc(a1-2)[Gal(a1-3)]Gal(b1-3)GlcNAc(b1-2)Man(a1-3)[Fuc(a1-2)[Gal(a1-3)]Gal(b1-3)GlcNAc(b1-2)Man(a1-6)]Man(b1-4)GlcNAc(b1-4)[Fuc(a1-6)]GlcNAc
# Outline: as §1
# [5] = molecular target: Fuc(a1-2)[Gal(a1-4)]Gal(b1-4)GlcNAc
# Outline: as §1
# [6] = molecular target: Fuc(a1-3)[Gal(b1-4)]Glc6S
# Outline: as §1
# [7] = molecular target: Fuc(a1-3)[Gal(b1-4)]GlcNAc6S
# Outline: as §1
# [8] = molecular target: Fuc(a1-3)[GalNAc(b1-4)]GlcNAc6S
# Outline: as §1
# Gal(a1-3)Gal(b1-3)GlcNAc = molecular target: Gal(a1-3)Gal(b1-3)GlcNAc
# Outline: as §1
# Gal(a1-3)GalNAc = molecular target: Gal(a1-3)GalNAc
# Outline: as §1
# [9] = molecular target: Gal(b1-3)GalNAc(b1-3)Gal(a1-4)Gal(b1-4)Glc
# Outline: as §1
# [10] = molecular target: Gal(b1-3)GlcNAc(b1-6)Gal(b1-4)GlcNAc
# Outline: as §1
# [11] = molecular target: Gal(b1-3)[Neu5Ac(a2-6)]GalNAc
# Outline: as §1
# [12] = molecular target: Gal(b1-4)GlcNAc(b1-2)[Gal(b1-4)GlcNAc(b1-6)]Man(a1-6)[Gal(b1-4)GlcNAc(b1-2)Man(a1-3)]Man(b1-4)GlcNAc(b1-4)[Fuc(a1-6)]GlcNAc
# Outline: as §1
# [13] = molecular target: Gal(b1-4)GlcNAc(b1-3)Gal(b1-4)GlcNAc(b1-3)[Gal(b1-4)GlcNAc(b1-3)Gal(b1-4)GlcNAc(b1-6)]GalNAc
# Outline: as §1
# [14] = molecular target: Gal(b1-4)GlcNAc(b1-3)[GlcNAc(b1-6)]Gal(b1-4)GlcNAc
# Outline: as §1
# [15] = molecular target: GalNAc(a1-3)GalNAc(b1-3)Gal(a1-4)Gal(b1-4)Glc
# Outline: as §1
# [16] = molecular target: GalNAc(b1-3)Gal(a1-6)Gal(b1-4)Glc
# Outline: as §1
# [17] = molecular target: GalNAc(b1-4)GlcNAc(b1-2)Man
# Outline: as §1
# [18] = molecular target: GalNAc(b1-4)GlcNAc(b1-2)Man(a1-3)[GalNAc(b1-4)GlcNAc(b1-2)Man(a1-6)]Man(b1-4)GlcNAc(b1-4)GlcNAc
# Outline: as §1
# GalNAc3S(b1-4)GlcNAc = molecular target: GalNAc3S(b1-4)GlcNAc
# Outline: as §1
# [19] = molecular target: GlcNAc(a1-3)Gal(b1-4)GlcNAc
# Outline: as §1
# [20] = molecular target: GlcNAc(a1-4)Gal(b1-4)GlcNAc(b1-3)Gal(b1-4)Glc
# Outline: as §1
# [21] = molecular target: GlcNAc(b1-2)Man(a1-3)[GlcNAc(b1-2)Man(a1-6)]Man(b1-4)GlcNAc(b1-4)GlcNAc
# Outline: as §1
# [22] = molecular target: GlcNAc(b1-2)Man(a1-3)[GlcNAc(b1-4)][GlcNAc(b1-2)Man(a1-6)]Man(b1-4)GlcNAc(b1-4)GlcNAc
# Outline: as §1
# [23] = molecular target: GlcNAc(b1-2)[GlcNAc(b1-6)]Man(a1-6)[GlcNAc(b1-2)Man(a1-3)]Man(b1-4)GlcNAc(b1-4)GlcNAc
# Outline: as §1
# GlcNAc(b1-3)Gal(b1-4)Glc = molecular target: GlcNAc(b1-3)Gal(b1-4)Glc
# Outline: as §1
# [24] = molecular target: GlcNAc(b1-3)Gal(b1-4)GlcNAc(b1-3)Gal(b1-4)GlcNAc(b1-2)[GlcNAc(b1-3)Gal(b1-4)GlcNAc(b1-3)Gal(b1-4)GlcNAc(b1-6)]Man(a1-6)[GlcNAc(b1-3)Gal(b1-4)GlcNAc(b1-3)Gal(b1-4)GlcNAc(b1-2)Man(a1-3)]Man(b1-4)GlcNAc(b1-4)[Fuc(a1-6)]GlcNAc
# Outline: as §1
# [25] = molecular target: GlcNAc(b1-3)Gal(b1-4)GlcNAc(b1-3)Gal(b1-4)GlcNAc(b1-3)Gal(b1-4)GlcNAc(b1-2)Man(a1-3)[GlcNAc(b1-3)Gal(b1-4)GlcNAc(b1-3)Gal(b1-4)GlcNAc(b1-3)Gal(b1-4)GlcNAc(b1-2)Man(a1-6)]Man(b1-4)GlcNAc(b1-4)GlcNAc
# Outline: as §1
# [26] = molecular target: GlcNAc(b1-3)Gal(b1-4)GlcNAc(b1-3)Gal(b1-4)GlcNAc(b1-3)Gal(b1-4)GlcNAc(b1-2)[GlcNAc(b1-3)Gal(b1-4)GlcNAc(b1-3)Gal(b1-4)GlcNAc(b1-3)Gal(b1-4)GlcNAc(b1-6)]Man(a1-6)[GlcNAc(b1-3)Gal(b1-4)GlcNAc(b1-3)Gal(b1-4)GlcNAc(b1-3)Gal(b1-4)GlcNAc(b1-2)Man(a1-3)]Man(b1-4)GlcNAc(b1-4)[Fuc(a1-6)]GlcNAc
# Outline: as §1
# [27] = molecular target: GlcNAc(b1-3)Gal(b1-4)GlcNAc(b1-3)Gal(b1-4)GlcNAc(b1-3)Gal(b1-4)GlcNAc(b1-3)Gal(b1-4)GlcNAc(b1-2)Man(a1-3)[GlcNAc(b1-3)Gal(b1-4)GlcNAc(b1-3)Gal(b1-4)GlcNAc(b1-3)Gal(b1-4)GlcNAc(b1-3)Gal(b1-4)GlcNAc(b1-2)Man(a1-6)]Man(b1-4)GlcNAc(b1-4)[Fuc(a1-6)]GlcNAc
# Outline: as §1
# [28] = molecular target: GlcNAc(b1-3)Gal(b1-4)GlcNAc(b1-3)Gal(b1-4)GlcNAc(b1-3)Gal(b1-4)GlcNAc(b1-3)Gal(b1-4)GlcNAc(b1-2)[GlcNAc(b1-3)Gal(b1-4)GlcNAc(b1-3)Gal(b1-4)GlcNAc(b1-3)Gal(b1-4)GlcNAc(b1-3)Gal(b1-4)GlcNAc(b1-6)]Man(a1-6)[GlcNAc(b1-3)Gal(b1-4)GlcNAc(b1-3)Gal(b1-4)GlcNAc(b1-3)Gal(b1-4)GlcNAc(b1-3)Gal(b1-4)GlcNAc(b1-2)Man(a1-3)]Man(b1-4)GlcNAc(b1-4)[Fuc(a1-6)]GlcNAc
# Outline: as §1
# [29] = molecular target: GlcNAc(b1-3)[GlcNAc(b1-4)][GlcNAc(b1-6)]GlcNAc
# Outline: as §1
# [30] = molecular target: GlcNAc(b1-4)GlcNAc(b1-4)GlcNAc(b1-4)GlcNAc(b1-4)GlcNAc
# Outline: as §1
# GlcNAc(b1-6)GalNAc = molecular target: GlcNAc(b1-6)GalNAc
# Outline: as §1
# [31] = molecular target: Kdn(a2-3)Gal(b1-4)[Fuc(a1-3)]GlcNAc
# Outline: as §1
# [32] = molecular target: Man(a1-2)Man(a1-3)[Man(a1-2)Man(a1-6)]Man(a1-6)[Man(a1-2)Man(a1-2)Man(a1-3)]Man(b1-4)GlcNAc(b1-4)GlcNAc
# Outline: as §1
# Man(b1-4)GlcNAc = molecular target: Man(b1-4)GlcNAc
# Outline: as §1
# [33] = molecular target: Neu5Ac(a2-3)Gal(b1-3)GlcNAc(b1-2)[Neu5Ac(a2-3)Gal(b1-3)GlcNAc(b1-4)]Man(a1-6)[Neu5Ac(a2-3)Gal(b1-3)GlcNAc(b1-2)Man(a1-3)]Man(b1-4)GlcNAc(b1-4)GlcNAc
# Outline: as §1
# [34] = molecular target: Neu5Ac(a2-3)Gal(b1-3)GlcNAc(b1-3)GalNAc
# Outline: as §1
# [35] = molecular target: Neu5Ac(a2-3)Gal(b1-3)GlcNAc6S
# Outline: as §1
# [36] = molecular target: Neu5Ac(a2-3)Gal(b1-3)[Fuc(a1-4)]GlcNAc(b1-3)Gal(b1-4)[Fuc(a1-3)]GlcNAc
# Outline: as §1
# [37] = molecular target: Neu5Ac(a2-3)Gal(b1-3)[Neu5Ac(a2-6)]GlcNAc(b1-3)[Fuc(a1-3)[Gal(b1-4)]GlcNAc(b1-6)]Gal(b1-4)Glc
# Outline: as §1
# [38] = molecular target: Neu5Ac(a2-3)Gal(b1-3)]Neu5Ac(a2-3)Gal(b1-4)]GlcNAc
# Outline: as §1
# [39] = molecular target: Neu5Ac(a2-3)Gal(b1-4)GlcNAc(b1-2)[Neu5Ac(a2-3)Gal(b1-4)GlcNAc(b1-4)]Man(a1-3)[GlcNAc(b1-4)][Neu5Ac(a2-3)Gal(b1-4)GlcNAc(b1-2)[Neu5Ac(a2-3)Gal(b1-4)GlcNAc(b1-6)]Man(a1-6)]Man(b1-4)GlcNAc(b1-4)GlcNAc
# Outline: as §1
# [40] = molecular target: Neu5Ac(a2-3)Gal(b1-4)GlcNAc(b1-3)Gal(b1-4)[Fuc(a1-3)]GlcNAc
# Outline: as §1
# [41] = molecular target: Neu5Ac(a2-3)Gal(b1-4)GlcNAc(b1-3)GalNAc
# Outline: as §1
# [42] = molecular target: Neu5Ac(a2-3)GalNAc(b1-4)GlcNAc
# Outline: as §1
# [43] = molecular target: Neu5Ac(a2-8)Neu5Ac(a2-3)Gal(b1-3)GalNAc(b1-4)[Neu5Ac(a2-3)]Gal(b1-4)Glc
# Outline: as §1
# [44] = molecular target: Neu5Ac(a2-8)Neu5Gc(a2-3)Gal(b1-4)GlcNAc
# Outline: as §1
# Neu5Gc(a2-3)Gal(b1-4)Glc = molecular target: Neu5Gc(a2-3)Gal(b1-4)Glc
# Outline: as §1
binder,measurement,setting,value
B1,glycan array binding signal (z-score),[1],-0.233
same,glycan array binding signal (z-score),[2],-0.175
same,glycan array binding signal (z-score),[3],-0.277
same,glycan array binding signal (z-score),[4],-0.326
same,glycan array binding signal (z-score),[5],0.231
same,glycan array binding signal (z-score),[6],-0.331
same,glycan array binding signal (z-score),[7],-0.372
same,glycan array binding signal (z-score),[8],0.612
same,glycan array binding signal (z-score),Gal(a1-3)Gal(b1-3)GlcNAc,-0.453
same,glycan array binding signal (z-score),Gal(a1-3)GalNAc,-0.37
same,glycan array binding signal (z-score),[9],-0.212
same,glycan array binding signal (z-score),[10],-0.391
same,glycan array binding signal (z-score),[11],-0.504
same,glycan array binding signal (z-score),[12],-0.378
same,glycan array binding signal (z-score),[13],-0.168
same,glycan array binding signal (z-score),[14],4.53
same,glycan array binding signal (z-score),[15],-0.347
same,glycan array binding signal (z-score),[16],-0.462
same,glycan array binding signal (z-score),[17],4.18
same,glycan array binding signal (z-score),[18],4.08
same,glycan array binding signal (z-score),GalNAc3S(b1-4)GlcNAc,1.43
same,glycan array binding signal (z-score),[19],4.61
same,glycan array binding signal (z-score),[20],3.99
same,glycan array binding signal (z-score),[21],-0.164
same,glycan array binding signal (z-score),[22],4.58
same,glycan array binding signal (z-score),[23],-0.203
same,glycan array binding signal (z-score),GlcNAc(b1-3)Gal(b1-4)Glc,-0.196
same,glycan array binding signal (z-score),[24],3.73
same,glycan array binding signal (z-score),[25],4.24
same,glycan array binding signal (z-score),[26],3.78
same,glycan array binding signal (z-score),[27],1.62
same,glycan array binding signal (z-score),[28],4.73
same,glycan array binding signal (z-score),[29],-0.338
same,glycan array binding signal (z-score),[30],3.83
same,glycan array binding signal (z-score),GlcNAc(b1-6)GalNAc,1.1
same,glycan array binding signal (z-score),[31],-0.455
same,glycan array binding signal (z-score),[32],-0.336
same,glycan array binding signal (z-score),Man(b1-4)GlcNAc,-0.3
same,glycan array binding signal (z-score),[33],-0.439
same,glycan array binding signal (z-score),[34],-0.385
same,glycan array binding signal (z-score),[35],-0.204
same,glycan array binding signal (z-score),[36],-0.305
same,glycan array binding signal (z-score),[37],-0.416
same,glycan array binding signal (z-score),[38],-0.242
same,glycan array binding signal (z-score),[39],-0.351
same,glycan array binding signal (z-score),[40],-0.398
same,glycan array binding signal (z-score),[41],-0.339
same,glycan array binding signal (z-score),[42],-0.24
same,glycan array binding signal (z-score),[43],-0.287
same,glycan array binding signal (z-score),[44],-0.48
same,glycan array binding signal (z-score),Neu5Gc(a2-3)Gal(b1-4)Glc,-0.447
